# Shown are actives, neighbours in structure and some others; about 0.4% of the full set was active somewhere.
# HRas wt GTP – modulators of GTP binding to human HRas wildtype | GST-Ras wt beads, Bodipy-FL-GTP binding, flow cytometry; actives lie on both sides | AID 759 | GTP binding activity, % at 10 µM | 190,000 compounds, 0.14% hits | P01112;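 active = GTP binding activity at least 20% away from the 100% baseline, either lowered as inhibitor or raised as activator; inconclusive = flagged as likely green fluorescent, judged across all proteins in the well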;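 note: 0% = unlabeled GTP competition control and 100% = no-compound control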
# Target sequence (P01112 whole entry, looked up): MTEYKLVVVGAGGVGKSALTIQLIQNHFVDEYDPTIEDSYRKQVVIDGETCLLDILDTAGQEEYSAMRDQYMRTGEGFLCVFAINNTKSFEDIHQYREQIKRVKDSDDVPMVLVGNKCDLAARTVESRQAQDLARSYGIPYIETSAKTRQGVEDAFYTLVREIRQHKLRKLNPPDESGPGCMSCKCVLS
# Rab7 wt modul – modulators of GTP binding to dog Rab7 wildtype GTPase; GST-Rab7 beads, fluorescent GTP binding, flow cytometry; actives lie on both sides; untreated = 100%, excess cold GTP = 0%; GTP binding activity (percent of control), % at 10 µM; 190,000 compounds, 0.055% hits;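 active = fluorescent GTP binding to Rab7 beads changed by at least 20 points from the 100% baseline, either direction, mostly lower; inconclusive = compound itself probably fluorescent, or too few beads counted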;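 note: median green fluorescence of bound Bodipy-FL-GTP per Rab7 bead population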
# Cdc42 wt GTP – changes GTP binding to wildtype human Cdc42; P60953; GST-Cdc42 beads, Bodipy-GTP binding, flow cytometry; actives lie on both sides; percent activity (GTP binding), % at 10 µM; 190,000 compounds, 0.2% hits;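 active = percent activity GTP binding at least 20 points away from the 100% baseline, either down as inhibitor or up as activator; inconclusive = compound flagged as likely green fluorescent from well-wide comparison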;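 note: median bead fluorescence of bound Bodipy-FL-GTP at 100 nM; 0% = excess unlabeled GTP control and 100% = no compound control; below 100% means less GTP binding so inhibitor and above means activator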
# Target sequence (P60953 whole entry, looked up): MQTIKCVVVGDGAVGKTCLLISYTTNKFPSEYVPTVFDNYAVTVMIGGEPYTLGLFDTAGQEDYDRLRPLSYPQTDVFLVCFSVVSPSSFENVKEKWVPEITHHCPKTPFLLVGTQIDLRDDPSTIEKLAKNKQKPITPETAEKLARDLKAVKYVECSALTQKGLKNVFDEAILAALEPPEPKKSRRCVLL
# Rac1 act GTP bind – human Rac1 activated mutant GTP binding change. P63000. AID 764. 190,000 compounds, 0.11% hits. percent activity (GTP binding), % at 10 µM. GST-Rac1 activated beads, fluorescent GTP binding, flow cytometry; actives lie on both sides; 100% means binding = to untreated wells;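 active = GTP binding at least 20 percentage points away from the 100% baseline, in either direction, so actives lie on both sides; inconclusive = Compound likely fluorescent itself, or too few beads counted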
# Rab2 wt GTP – changes GTP binding to wildtype dog Rab2A, up or down; GTP binding activity, % at 10 µM; AID 760; P61105; 190,000 compounds, 0.19% hits; GST-Rab2 wt beads, Bodipy-GTP binding, flow cytometry;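 active = GTP binding activity at least 20 points away from 100%, either lowered or raised; inconclusive = signal likely due to the compound's own green fluorescence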;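 note: 0% = beads with excess unlabeled GTP and 100% = no-compound control corrected for plate trend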
# Rac1 wt GTP bind – alters GTP binding to wildtype human Rac1; P63000; 190,000 compounds, 0.27% hits; AID 757; GTP binding activity (% of control), % at 10 µM; GST-Rac1 beads, fluorescent GTP binding, flow cytometry; actives lie on both sides; 0 = cold GTP competed, 100 = untreated;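 active = GTP binding activity at least 20 points away from the 100% control level, either lower or higher; inconclusive = compound flagged as likely green fluorescent, judged across all proteins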
# An asterisk follows results filed as active; u = inconclusive; [ ] = another dose, or the depositor's remark.
SMILES,HRas wt GTP,Rab7 wt modul,Cdc42 wt GTP,Rac1 act GTP bind,Rab2 wt GTP,Rac1 wt GTP bind
COC(=O)c1ccc(N=NNc2cccc(Br)c2)cc1,98,98,93,91,94,96
Clc1cnc(N/N=C/c2ccco2)c(Cl)c1,101,100,99,100,100,104
COc1ccccc1OCCn1cc(C(=O)O)c2ccccc21,111,109,114,120*[activator],114,120*[activator]
CCOC(=O)c1ccc(Nc2nc(C(=O)OCC)nc3ccccc23)cc1,73*,81,69*,82,73*,82
COc1ccccc1OCCn1cc(C#N)c2ccccc21,100,97,103,97,103,107
Fc1ccc(NC(=S)Nc2ccccc2N2CCOCC2)cc1Cl,97,92,97,98,98,99
CCOc1ccc2nc(NC(=O)CSc3nc(-c4ccccc4)c(C#N)c(=O)[nH]3)sc2c1,85,95,82,78*,87,82
COc1ccc(-n2cc(-c3ccccc3)c3c(N4CCOCC4)ncnc32)cc1,97,94,97,98,96,99
N#Cc1ccc2ccn(CC(=O)N3CCCc4ccccc43)c2c1,109,110,109,106,109,129*[activator]
COc1ccc(OC)c(/C=N/NC(=O)c2ccc(Cn3cc([N+](=O)[O-])cn3)o2)c1,82,87,91,92,78*,81
COCCCNc1c2c3c(cccc3[nH]c1=O)C(=O)c1ccccc1-2,84,87,86,90,82,84
COc1cc(NC(=O)c2cccs2)c(OC)cc1NC(=O)CCC(=O)Nc1ccc2ncccc2c1,72*,90,71*,87,71*,74*
O=C(CCc1nc2ccccc2[nH]c1=O)OCC(=O)N1CCc2ccccc21,106,103,114,106,107,130*[activator]
Cc1ccc(NC(=O)CN2C(=O)S/C(=C\c3ccc(-c4cccc(C(=O)O)c4C)o3)C2=O)cc1C,89,97,79*,82,82,84
O=C(Cn1cnc2c(nnn2Cc2ccccc2)c1=O)NCC1CCCO1 (stereo unspecified),104,101,104,99,102,110
O=C(Nc1cccc(O)c1)c1ccccc1,104,106,103,100,104,102
COc1ccc(CC(=O)c2ccccc2C(=O)O)cc1,126*[activator],125*[activator],140*[activator],131*[activator],130*[activator],143*[activator]
Cc1cccc(NC(=O)CN2C(=O)N/C(=C/c3ccc(-c4cccc(C(=O)O)c4C)o3)C2=O)c1,91,93,93,92,92,97
CN1CCN/C1=C(/C(Cl)=C(Cl)Cl)[N+](=O)[O-],98,97,100,98,98,104
O=C(NNC(=S)NCc1ccc(Cl)cc1)c1ccc(Br)o1,90,96,78*,80,77*,90
Cc1ccc(-c2ccc(/C=C(\C#N)C(=O)Nc3cc(C)nn3-c3ccccc3)o2)cc1,127*[activator],107,101,120*[activator],109,97
COc1ccc(-n2nc(N)c(C(N)=O)n2)cc1,92,94,90,93,95,97
COc1cc2ccccc2cc1C(=O)NC(=S)Nc1cccc(C(=O)O)c1,76*,85,75*,80,75*,81
CN1CCN(C(=S)c2cn(CCOc3ccccc3)c3ccccc23)CC1,95,94,97,96,95,100
COc1ccc2[nH]c3c(NCCC4=CCCCC4)ncnc3c2c1,93,107,87,92,96,90
Cc1ccc(S(=O)(=O)NC(C(=O)N2CCOCCOCCOCC2)c2ccccc2)cc1 (stereo unspecified),96,95,96,95,94,100
C/C(=N/NC(=O)c1ccoc1C)c1ccc(NC(=O)c2ccncc2)cc1,98,95,99,98,99,104

# Screening results: PubChem BioAssay, NMMLSC
